Compound activity deposited in PubChem by several laboratories.
An excerpt weighted towards active compounds, which were near 2.3% of everything screened.
Mcl1-Noxa inh – Mcl-1/Noxa binding inhibitors, primary screen, biochemical, TR-FRET, 1536-well; Induced myeloid leukemia cell differentiation protein Mcl-1 (Homo sapiens), Q07820; TR-FRET Mcl-1/Noxa peptide binding, 2 h; inhibition, % at 21.7 µM; 220,000 tested, 1.5% active; AID 1022, 2008;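 active = compounds that cut the protein-peptide binding signal by more than 50% relative to plate controls in a single-dose test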;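 note: His-tagged Mcl-1 with rhodamine Noxa BH3 peptide and terbium anti-His antibody; 0% = Mcl-1 plus Noxa peptide wells and 100% = peptide-only wells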
Mcl-1 Bim block – inhibitors of Bim peptide binding to Mcl-1, primary screen, biochemical, bead-based flow cytometry, multiplex; inhibition, % at 10 µM; AID 1009, 2008; 190,000 tested, 0.1% active; Induced myeloid leukemia cell differentiation protein Mcl-1 (Homo sapiens), Q07820; Bim peptide-Mcl-1 binding; in the data active = inhibition above about 40%;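 note: 0% = no compound tracer wells and 100% = peptide blocker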
BCLXL inh – inhibitors of human Bcl-xL, primary screen, biochemical, fluorescence polarization, HTS | 320,000 tested, 0.7% active | Bcl-2-like protein 1 (Homo sapiens), Q07817 | GST-Bcl-xL / FITC-Bim BH3 peptide fluorescence polarization | inhibition, % at 10.9 µM;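 active = inhibition above the mean of all tested compounds plus 3 SD, cutoff set per campaign, cut at about 30% in these data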;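 note: 0% = DMSO wells and 100% = unlabeled Bim-BH3 peptide competitor; inhibitors lower millipolarization by displacing the labeled peptide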
Target sequence (Q07817 whole entry, looked up): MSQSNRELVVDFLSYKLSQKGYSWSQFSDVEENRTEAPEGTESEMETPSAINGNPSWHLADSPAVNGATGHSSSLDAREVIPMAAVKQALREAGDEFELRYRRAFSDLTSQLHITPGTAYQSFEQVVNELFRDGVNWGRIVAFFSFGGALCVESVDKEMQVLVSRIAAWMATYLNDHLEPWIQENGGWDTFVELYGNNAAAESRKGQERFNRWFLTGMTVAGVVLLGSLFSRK
Mcl1-Bid inh – Mcl-1/Bid binding inhibitors, primary screen, biochemical, TR-FRET, 1536-well. inhibition, % at 21.7 µM. 220,000 tested, 0.97% active. Induced myeloid leukemia cell differentiation protein Mcl-1 (Homo sapiens), Q07820. TR-FRET Mcl-1/Bid-Dy647 peptide binding;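 active = compounds that cut the binding signal by more than half at the single screening dose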;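 note: His-tagged Mcl-1 with europium anti-His antibody binding Bid BH3 peptide; 0% = Mcl-1 plus peptide wells and 100% = peptide-only wells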
GLD-1 TGE inh – GLD-1/TGE RNA complex disruptors, primary screen, biochemical, fluorescence polarization. Female germline-specific tumor suppressor gld-1 (Caenorhabditis elegans), Q17339. purified GLD-1 + fluorescein TGE RNA. inhibition, % at 5.96 µM. 320,000 tested, 0.44% active. AID 2280, 2010;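 active = percent inhibition above a per-plate cutoff, the plate mean of test compounds plus 3 SD, cut at about 30% in these data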;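 note: 0% = DMSO wells with GLD-1 and probe and 100% = wells lacking GLD-1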
MCL1 BIM primary – inhibitors of MCL1 binding to BIM-BH3, primary screen, biochemical, fluorescence polarization; 320,000 tested, 0.68% active; Induced myeloid leukemia cell differentiation protein Mcl-1 (Homo sapiens), Q07820; GST-MCL1 / FITC-Bim-BH3 fluorescence polarization; inhibition, % at 10.9 µM; AID 2057, 2009;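 active = inhibition above the mean inhibition of all tested compounds plus 3 SD, set per campaign, cut at about 40% in these data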;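 note: 0% = DMSO wells and 100% = unlabeled Bim-BH3 peptide control; higher means more loss of mP so more displacement of Bim peptide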
BCLXL inh confirm – Bcl-xL inhibitors blocking Bim BH3 binding, confirmation, counter-screen for MCL1 inhibitor project, biochemical, fluorescence polarization. shares compounds with MCL1 BIM primary. GST-Bcl-xL / FITC-Bim BH3 peptide FP binding. 1,700 tested, 54% active. inhibition, % at 10.9 µM;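 active = inhibition above a cutoff equal to the mean inhibition of all tested compounds plus 3 SD, cut at about 30% in these data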;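 note: 0% = DMSO wells and 100% = unlabeled Bim BH3 control peptide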
MCL1 inh confirm – inhibitors of MCL1 binding to BIM-BH3, confirmation, biochemical, fluorescence polarization, triplicate; GST-MCL1 / FITC-Bim-BH3 fluorescence polarization; shares compounds with MCL1 BIM primary; 1,700 tested, 61% active; inhibition, % at 10.9 µM;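 active = inhibition above the average of all tested compounds plus 3 SD, cut at about 40% in these data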;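 note: 0% = DMSO wells and 100% = unlabeled Bim-BH3 control peptide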
GLD1 RNA confirm – GLD-1/TGE RNA binding inhibitors, retest, confirmation, biochemical, fluorescence polarization, triplicate | 550 tested, 10% active | shares compounds with GLD-1 TGE inh | inhibition, % at 5.96 µM | GLD-1/FL-TGE RNA fluorescence polarization;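 active = average inhibition across triplicates above the hit cutoff set in the primary screen, cut at about 32% in these data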;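 note: 0% = GLD-1 with RNA probe and DMSO and 100% = wells lacking GLD-1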
* hit, by the source's call; / = no result given.

SMILES | Mcl1-Noxa inh | Mcl-1 Bim block | BCLXL inh | Mcl1-Bid inh | GLD-1 TGE inh | MCL1 BIM primary | BCLXL inh confirm | MCL1 inh confirm | GLD1 RNA confirm
C=CCN1CC[C@@]2(C)c3cc(O)ccc3CC1[C@@H]2C | 10.6 | / | 8.2 | 17.5 | 3.4 | 4.9 | / | / | /
CN1C(=O)C2C[C@@]3(Br)c4ccccc4N(OOSc4ccccc4)[C@H]3N2C(=O)[C@@H]1Cc1ccccc1 (stereo partly specified) | / | / | 1.2 | / | 32.0* | -0.8 | / | / | 2.8
CN1C[C@H](CO)C[C@@H]2c3cccc4[nH]cc(c34)C[C@H]21 | / | / | 19.9 | / | 21.5 | 17.4 | / | / | /
CCC(CO)NC(=O)C1C=C2c3cccc4[nH]cc(c34)CC2N(C)C1 (stereo unspecified) | 16.8 | / | 46.6* | -143.3 | 34.8* | 46.7* | 96.1* | 111.0* | 8.7
C[C@H](NC(=O)N1C[C@H]2C[C@@H](C1)c1cccc(=O)n1C2)C(=O)Nc1ccccc1F | / | / | 4.1 | / | -3.5 | -4.8 | / | / | /
CN(C)C1C(=O)C(C(N)=O)=C(O)C2(O)C(=O)C3=C(O)c4c(O)cccc4C(C)(O)C3C(O)C12 (stereo unspecified) | / | / | 51.2* | / | 44.2* | 105.0* | 32.6* | 84.4* | 0.4
CN1C[C@H](CNC(=O)OCc2ccccc2)C[C@@H]2c3cccc4c3c(cn4C)C[C@H]21 | 5.8 | 0.0 | 52.3* | -17.6 | 52.7* | 66.9* | 23.8 | 39.1 | 5.9
COc1cc2c(cc1OC)C1[C@H]3C(=CC[C@H]1OC2O)CCN3C (stereo partly specified) | / | / | / | / | -12.7 | / | / | / | /
CC1(O)CCN2C(=O)CCc3cccc1c32 (stereo unspecified) | / | / | 49.5* | / | 57.6* | 66.4* | 8.1 | 9.5 | 2.4
CC(=NCCC1=CCCCC1)c1c(O)n(C)c(=O)n(C)c1=O | 14.1 | 3.0 | 2.2 | 1.3 | 6.6 | 0.2 | / | / | /
COC(=O)C1C=C2c3cccc4[nH]cc(c34)CC2N(C)C1 (stereo unspecified) | 46.2 | / | / | -36.4 | / | / | / | / | /
CC(=NCCC1=CCCCC1)c1c(O)[nH]c(=O)[nH]c1=O | 2.6 | 1.0 | 3.9 | -20.3 | 36.6* | 8.1 | / | / | -2.8
CC[C@@H](CO)NC(=O)[C@@H]1C=C2c3cccc4c3c(cn4C)C[C@H]2N(C)C1 | 19.0 | 2.0 | 142.8* | 0.6 | 112.2* | 171.4* | 28.5 | 41.5* | 18.3
C[C@]12CCC3C(CC[C@H]4C[C@@H](O)CC[C@]34C)C1CCC2=O (stereo partly specified) | / | / | / | / | -4.4 | / | / | / | /
S=P(NC1CCCCC1)(N1CC1)N1CC1 | 6.9 | / | 50.2* | 3.6 | 34.8* | 48.4* | / | / | 0.7
COC(=O)C1=C(c2ccc(C(C)=O)cc2)C[C@@H]2CC[C@H]1N2C(=O)NCCO | / | / | 3.6 | / | 2.1 | 2.1 | / | / | /
COC(=O)C1=C(c2ccc(OC)c(OC)c2)C[C@@H]2CC[C@H]1N2C(=O)NCc1cccc2ccccc12 | / | / | -0.7 | / | -9.8 | 6.0 | / | / | /
CN1CC[C@@]2(C)c3cc(O)ccc3N(C)C2O1 (stereo partly specified) | / | / | 26.5 | / | 39.1* | 21.2 | / | / | 1.8
